How the values were obtained:
[1] = biological target: T1, Aspartate--tRNA(Asp/Asn) ligase (Mycobacterium tuberculosis (strain ATCC 25618 / H37Rv)) (UniProt P9WFW3); test: Assay for Asp RNA synthetase-1 from Mycobacterium tuberculosis; assay type: functional; parameters: scale not given: direction of the effect not stated beside the values; conditions: 30 µM; note: in the data most compounds retested in dose-response had high values
T1 sequence (whole entry): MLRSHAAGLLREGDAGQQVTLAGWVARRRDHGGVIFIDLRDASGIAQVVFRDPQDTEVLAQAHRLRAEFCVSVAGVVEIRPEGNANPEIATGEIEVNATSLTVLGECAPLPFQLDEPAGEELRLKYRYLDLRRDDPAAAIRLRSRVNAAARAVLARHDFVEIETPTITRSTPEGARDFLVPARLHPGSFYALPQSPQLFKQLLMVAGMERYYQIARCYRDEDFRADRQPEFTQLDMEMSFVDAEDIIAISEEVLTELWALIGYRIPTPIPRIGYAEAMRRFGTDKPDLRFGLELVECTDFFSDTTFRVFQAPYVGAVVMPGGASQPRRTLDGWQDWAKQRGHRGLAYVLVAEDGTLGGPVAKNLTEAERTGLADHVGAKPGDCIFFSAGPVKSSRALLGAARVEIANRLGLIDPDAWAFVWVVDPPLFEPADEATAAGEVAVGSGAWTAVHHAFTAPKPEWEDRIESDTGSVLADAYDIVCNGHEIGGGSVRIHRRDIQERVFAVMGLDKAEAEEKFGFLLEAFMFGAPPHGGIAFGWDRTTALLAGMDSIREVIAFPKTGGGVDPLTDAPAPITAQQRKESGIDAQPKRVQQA

[2] = biological target: Shiga toxin 2 (Escherichia coli O157:H7) (UniProt P09385+P09386); test: E. coli 0.157:H7 Shiga Toxin SOP - stx2 screening assay; assay type: functional; parameters: scale not given: direction of the effect not stated beside the values; conditions: 30 µM

Compound	Percent Effect [1] [%]	Percent Effect [2] [%]
CNC(=O)CCCNCc1c(C)nn(C)c1N(C)C	2.12	-15.3
c1csc(CN2CCO[C@H]3[C@H](OCCN4CCCC4)CC[C@@H]32)n1	2.94	-36.8
Cc1ncsc1CN1CC[C@H]2C(=O)N(c3ccccc3)CCO[C@H]2C1	-1.84	3.87
O=C(NCCC(=O)N1CCCC1)c1nn(-c2ccccc2F)cc1O	-3.29	-59.6
COc1ccc(CNCC(C)Oc2ccccn2)cc1Br (stereo not drawn)	-3.54	-30.6
Cc1c(C)n(-c2ccccn2)c2nc3c(c(N)c12)CCCC3	-3.86	-68.1
Cn1ccnc1CNC(=O)N(CCCO)C1CCCc2ccccc21 (stereo not drawn)	0.809	1.57
CC(C)Oc1ccccc1C1CC(=O)Nc2c1cnn2C (stereo not drawn)	2.79	-6.39
CCn1ccnc1CN1CCN(Cc2ccccn2)CC1C (stereo not drawn)	-1.39	-13.6
CCOCC1CC2(CCN(C(=O)c3ccccn3)CC2)CO1 (stereo not drawn)	0.961	5.8
O=C(CCNC(=O)C1CCCC1)NCc1ccccc1Cn1cncn1	2.64	29.7
Cc1nn(CC(=O)N2CCCC2Cn2cccn2)c(C)c1Cl (stereo not drawn)	0.155	-3.65
Cc1ccc(OCCC(=O)NC2CCc3nc(C)cn3C2)cc1 (stereo not drawn)	3.86	-17.6
O=C1CC2(CCN(CC3CCOC3)CC2)CN1Cc1cc(F)cc(F)c1 (stereo not drawn)	-4.88	2.13
CCCc1nc(C)cc(N2CCC3(CCC(=O)N(CC4CC4)C3)CC2)n1	3.82	-18.5
Cc1nccn1-c1cc(CNC(=O)C(C)(C)C)ccn1	10.6	-3.04
Cc1ccc(C(=O)N2CCn3cc(CN4CCCCC4)nc3C2)o1	8.53	-27.2
Cn1nccc1CNC(=O)Nc1cc(C(F)(F)F)c[nH]c1=O	0.5	21
Cc1cc2c(=O)n3c(nc2s1)CCN(C(=O)c1ccncc1)CC3	0.789	3.16
COc1cccc(CN2CCC(c3cc(O)nc(C)n3)C2)c1 (stereo not drawn)	-3.62	-14.1
CC(C)c1nccn1C1CCCN(C(=O)c2cccc3c2OCO3)C1 (stereo not drawn)	0.582	-1.21
COc1ccccc1CC(=O)NS(=O)(=O)c1ccc(C(N)=O)cc1	1.21	7.74
CCOCCCNc1nc(O)cc(C2CC(=O)N(C)C2)n1 (stereo not drawn)	-1.77	-22.7
Cc1ccsc1[C@@H]1CCN(C(=O)CCC(=O)N2CCCCCC2)C[C@H]1O	-0.418	-23.3
O[C@]1(c2ccccn2)CC[C@@H]2CN(Cc3cccc4ncccc34)C[C@@H]21	0.581	-21.3

Compound	Percent Effect [1] [%]	Percent Effect [2] [%]
CCc1nnc2n1CCN(C(=O)Cc1csc(-c3ccco3)n1)C2	-2.26	-3.06
Cc1cccc(NC(=O)NCCCn2nc3ccccn3c2=O)c1C	3.46	19.3
CN(C)C1CCN(C(=O)NCc2ccccc2Cn2cncn2)CC1	-2.31	0.165
CC1CCN(CCNC(=O)C2CCN(S(N)(=O)=O)CC2)CC1	1.78	0.821
O=C(NCC(O)c1ccc(F)c(F)c1)c1cccnc1OCC(F)(F)F (stereo not drawn)	-1.66	-9.04
CN(Cc1ccsc1)C(=O)c1cc2c([nH]c1=O)CCCC2=O	-1.51	12.2
Cc1nnc2n1CCN(Cc1csc(Cc3ccccc3)n1)C2	-4.28	1.17
NC[C@H]1CC[C@H](C(NC(=O)c2cccc(F)c2)c2ccccn2)CC1 (stereo partly drawn)	-0.28	-71.9
O=C(Cc1ccc(F)cc1)NCCNCC1CNc2ccnn2C1 (stereo not drawn)	-2.44	-33.6
c1cnnc(N2CCCC2CNCc2ccsc2)c1 (stereo not drawn)	-3.81	-8.21
COCC1c2nnn(CC3CC3)c2CCN1C(=O)c1ccnnc1 (stereo not drawn)	-4.7	-8.58
Cc1cc(C(F)(F)F)c2c(C3CCN(S(=O)(=O)N(C)C)CC3)noc2n1	7.31	0.93
CN(C)CCO[C@@H]1CC[C@H]2[C@H]1OCCN2C(=O)CCc1ccccc1	-1.17	-27.7
COCCN1CCCN(C(=O)NC(C)Cn2cccn2)CC1 (stereo not drawn)	1.3	-9.78
CCn1cnnc1CNC(=O)c1cc(Cl)ccc1O	3.77	-19.6
COC(=O)c1sccc1NC(=O)C1CCCN1C(=O)c1ccco1 (stereo not drawn)	-0.808	-12.3
NCc1cn(-c2ccccc2C(=O)NCc2cccc(Cl)c2)cn1	-0.574	40.7
Cc1cnn(CC2CCCN2CCCc2nc3ccccc3o2)c1 (stereo not drawn)	1.34	-14.6
CCNc1cc2c(nn1)CCN(C(=O)c1ccc(NC3CC3)nc1)C2	-0.723	2.8
Cc1ccc(NS(=O)(=O)c2cc3c(c(C(=O)O)c2)OCCO3)c(F)c1	-2.58	-5.6
CC(C)N(C)Cc1cn2c(n1)CN(Cc1ccsc1)CC2	1.89	-40.8
Cn1ccc(C(=O)N2CCC(Cc3cnc4[nH]ccc4c3)CC2)n1	0.283	19.7
Cc1nc2ccnn2c(C)c1CCC(=O)N1CCN(C2CC2)CC1	3.26	33
c1ccc(-c2nccc(CNCC3CCCN3c3cccnn3)n2)cc1 (stereo not drawn)	0.1	11.8
O=C(NCCOCC(F)(F)F)c1ccc(-c2ccco2)[nH]c1=O	0.409	20.7

Compound	Percent Effect [1] [%]	Percent Effect [2] [%]
CCc1nc(CN(C)CC2CCN(CC(C)O)CC2)no1 (stereo not drawn)	-3.85	11
CC[C@@H]1N(Cc2ccsc2)CCC[C@]12CCC(=O)N2CCOC	-5.67	7.49
CO[C@H]1CN(C(=O)c2ccccn2)[C@@H]2CCCO[C@H]12	1.27	0.669
COc1ccccc1CN1CC[C@]2(C[C@H](OC)CO2)C1	-1.25	-21.1
O=C(CCNC(=O)c1ccoc1)Nc1c(F)cccc1F	4.76	-4.74
Cc1cc(C(=O)N2CCc3nnc(N)cc3C2)c(C)n1C1CC1	7.93	-1.08
O=C1CC[C@H]2[C@H](CCN2C(=O)C2CCCO2)N1CCN1CCCC1 (stereo partly drawn)	-1.39	4.3
O=C1CCCCN1c1cccc(CNC2CCCC2)c1	-0.259	18
CC(=O)N1CCCC1c1nnc2n1CCCCC2 (stereo not drawn)	-0.915	0.261
CCc1nc(CN(C)CC(c2cccs2)N2CCOCC2)no1 (stereo not drawn)	-4.22	-5.08
COCCCNC(=O)CN(C)C(=O)c1cc(C)ccc1N(C)C(C)C	1.84	4.69
COc1cc(CNC2CCc3nc(C)nn3C2)cc2c1OCCO2 (stereo not drawn)	-2.19	-2.67
c1csc(CN2Cc3nccn3CC(Cn3cncn3)C2)n1 (stereo not drawn)	-2.48	-4.98
Cc1cc(CN2CC[C@H]3C(=O)N(c4ccccc4)CCO[C@H]3C2)no1	-4.96	-8.26
Cc1cc(CN2CCCC2Cn2cncn2)no1 (stereo not drawn)	-4.72	-0.0947
CCN(CC1CCOC1)C(=O)c1ccccc1N1CCOCC1 (stereo not drawn)	-0.562	23.4
Cc1ncccc1Oc1nccnc1C1CCN(C(C)C)CC1	-4.09	-1.37
CC(C)N1CCN(C(=O)Nc2cnn(CC(N)=O)c2)CC1	-5.08	-11.9
CC(c1nc(C(C)(C)C)no1)N1CCN(CC(=O)N2CCOCC2)CC1 (stereo not drawn)	-1.23	7.56
Cc1ccc2c(c1)CN(C(=O)c1ccccc1F)C(CN(C)C)CO2 (stereo not drawn)	5.11	3.26
CNC(=O)CS(=O)(=O)C1CCN(S(=O)(=O)C2CC2)CC1	1.09	-3.71
O=C(Cc1cccnc1)N1CCC2(CC1)CCN(C1CCOCC1)C2	1.28	-40.8
CC(C)CCNC(=O)c1sccc1N(C)S(=O)(=O)c1ccccc1	5.12	-20
COc1cc(CN(C)C(=O)Cc2c(C)nn(C)c2C)ccc1OC(F)F	-2.09	-4.8
